Shown are actives, neighbours in structure and some others; about 6.8% of the full set was active somewhere.
KB-3-1 cytotox = kills parental KB-3-1 adenocarcinoma cells. AID 1347075. actives 1.4% (n = 400,000). Potency, µM (top dose mostly 46.1 µM), actives largely listed as cytotoxic. KB-3-1 viability, CellTiter-Glo ATP luminescence, 72 h; also: % is scaled to controls: 0 for no effect and ±100 for the full control effect; nearly all actives have a fitted effect of over 60% in size
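Multi-concentration cytotoxicity screen in KB-3-1 cells grown in DMEM lacking phenol red with 10% FBS. After 72 h at 37 °C with compound, ATP-dependent luminescence was recorded.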
TSG101-PTAP inh = blocks PTAP/TSG101 interaction to inhibit HIV-1 budding | Potency, µM (series often up to 115 µM), without a hit: top-dose activity change, negative = inhibition, actives largely listed as inhibitors | Fluorescence polarization, FITC-PTAP peptide / Tsg101 binding | 340,000 tested, under 10 active; active = well fitted inhibition curve with a large enough effect in the main read-out, with a control signal flat, not every such curve was filed as active; inconclusive = small, poorly fitted or top-dose-only effect, or effect the other way, or a change in a side signal; inactive = no such curve, though single readings can be large or run the other way; also: % of control where 0% means no effect
Target sequence (Q99816 whole entry, looked up): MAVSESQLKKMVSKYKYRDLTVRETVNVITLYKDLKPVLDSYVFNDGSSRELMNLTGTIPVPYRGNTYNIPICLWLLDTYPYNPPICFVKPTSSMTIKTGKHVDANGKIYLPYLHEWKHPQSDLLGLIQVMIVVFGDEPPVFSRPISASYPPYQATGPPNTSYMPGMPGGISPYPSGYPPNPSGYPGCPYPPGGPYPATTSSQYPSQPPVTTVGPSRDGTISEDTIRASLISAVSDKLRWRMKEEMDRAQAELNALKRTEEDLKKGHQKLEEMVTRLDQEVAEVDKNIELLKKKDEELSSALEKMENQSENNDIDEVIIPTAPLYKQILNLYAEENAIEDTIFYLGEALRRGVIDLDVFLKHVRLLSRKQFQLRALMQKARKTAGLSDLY
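Steps: Tsg101 binding domain dispensed (10 uM final), compounds pinned in DMSO, FITC-labeled PTAP-motif peptide added (50 nM final); after 20 min binding at room temperature, polarization measured.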
MCF10A rereplic = inducers of DNA re-replication in MCF 10A breast cells. actives 2.9% (n = 350,000). AID 624296. Potency, µM (doses to about 46.1 µM), for the others: at the top dose activity, positive = re-replication, most hits filed as activators. MCF 10A DNA re-replication, Hoechst nuclear intensity, 48 h; also: % of control where 0% means no effect; nearly all actives have a fitted effect of over 50% in size
KB-V1 cytotox = KB-V1 MDR subline cytotoxicity; actives 3.4% (n = 400,000); KB-V1 MDR cells viability, CellTiter-Glo, 72 h; Potency, µM (highest dose often 46.1 µM), most hits filed as cytotoxic; AID 1347076; also: % is scaled to controls: 0 for no effect and ±100 for the full control effect; nearly all actives have a fitted effect of over 60% in size
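qHTS viability screen in drug-selected KB-V1 MDR cells: 72 h compound treatment at 37 degrees C, ATP luminescence end point.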
SW480 rereplic = induces DNA re-replication in SW480 colon adenocarcinoma cells; SW480 DNA re-replication, Hoechst DNA content imaging, 48 h; actives 1.8% (n = 340,000); Potency, µM (highest dose often 46.1 µM), without a hit: at the highest dose re-replication activation, most hits filed as activators; AID 624297; also: % of control where 0% means no effect; nearly all actives have a fitted effect of over 55% in size
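Readout is total intensity of Hoechst-stained nuclei, excited at 405 nm and collected at 500-530 nm. Compound treatment lasted 48 hr at 37 C in 5% CO2 before staining.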
PINK1 modulator = changes PINK1 expression | Potency, µM (top dose mostly 76.6 µM), for the others: at the top dose activation (PINK1 increase), actives largely listed as activators | PINK1 immunofluorescence, high-content cytometry, 24 h | actives 0.2% (n = 410,000); active = well fitted activation curve with a large enough effect; inconclusive = small, poorly fitted or top-dose-only effect; cell line not stated here; also: % of control where 0% means no effect; nearly all actives have a fitted effect of over 65% in size
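PINK1 protein, normally rapidly degraded, was detected by immunofluorescence after 24 hour compound treatment of a stable cell line. Titration data (5 concentrations) came from laser-scanning cytometry, with CCCP-treated wells as controls.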
* = called active by the depositor; i = inactive; ? = inconclusive; nt = no result shown; [ ] = another dose, or the depositor's remark. Unless noted, calls follow the shape of the dose curve; as a rule, active = well fitted curve in the direction sought with a large enough effect; inconclusive = small, poorly fitted or top-dose-only effect, or another doubt; inactive = no such curve, though single readings can be large; an effect the other way counts as inactive or inconclusive. Potency is read from the fitted curve at half-maximal effect.

SMILES	KB-3-1 cytotox	TSG101-PTAP inh	MCF10A rereplic	KB-V1 cytotox	SW480 rereplic	PINK1 modulator
Cn1cnc([N+](=O)[O-])c1Sc1nc(N)nc2c1ncn2C1OC(CO)C(O)C1O (stereo not given)	?	0%	2.1µM*	1.2µM*	5.8µM*	-6%
Cc1cccc(C)c1OCC(=O)Nc1ccc2c(c1)OCCO2	23µM*	-2%	15µM*	?	80%	2%
O=C(CN1C(=O)/C(=C\c2cccc(F)c2)Oc2ccccc21)N1CCN(c2ccccn2)CC1	?	0%	9%	i	-67%	11%
CC1OC(n2cc(F)c(=O)[nH]c2=O)C(O)C1O (stereo not given)	nt	nt	nt	nt	nt	0%
COc1ccc(OC)c(NC(=O)COCc2cc(-c3ccco3)on2)c1	i	nt	nt	i	nt	0%
Cc1ccc(NC(=O)c2ccccc2NS(=O)(=O)c2ccc(F)cc2)cc1S(=O)(=O)N1CCCCC1	?	-1%	?	?	?	11µM*
CCOC(=O)N1CCN(Cc2nc3cc([N+](=O)[O-])ccc3n2C)CC1	i	1%	8%	i	30%	2%
CN(C)CCN1CC(O)=C(c2nc3ccccc3s2)C1=N	i	-1%	18µM*	i	3%	-1%
COc1ccc(/C=C/C(=O)NC(=S)NCc2ccccc2)cc1OC	i	0%	7%	i	23µM*	6%
Cc1cccc(Nc2nc(N3CCN(C)CC3)nc(N)c2[N+](=O)[O-])c1	i	-1%	-58%	7.3µM*	-36%	22%
COC(=O)c1ccc(/C=C/c2nc3ccccc3c(=O)[nH]2)cc1	i	-1%	2%	i	-4%	-1%
CC(=O)N1CCC2(CC1)CCN(C(=O)Nc1cccc(F)c1)CC2	nt	nt	nt	nt	nt	0%
COc1cc(/C=C(\C#N)c2nc3ccc(C)cc3[nH]2)cc([N+](=O)[O-])c1O	i	-9%	0%	i	?	8%
O=C(NCCCN1CCc2ccccc2C1)Nc1ccc(Cl)cc1	i	-1%	0%	15µM*	-1%	-7%[38.3 µM]
c1ccc2c(c1)CCc1c(-c3ccncc3)n[nH]c1-2	13µM*	-5%	17%	15µM*	-13%	-1%
O=C(Nc1ccc(F)c(Cl)c1)C1Cc2c(-c3cccc(F)c3)ccnc2O1 (stereo not given)	i	nt	nt	?	nt	?
COc1ccc(Cn2c(=O)[nH]c3cc(C(=O)N4CCN(Cc5ccccc5)CC4)ccc3c2=O)cc1	?	-5%	20%	21µM*	2%	1%
CCn1c(O)c(/C=C2\C=NN=C2c2ccccc2)sc1=S	i	0%	5%	i	-9%	2%
COc1cccc(CNCCSc2nnnn2-c2ccccc2)c1OC	i	nt	nt	i	nt	-1%
CCOc1ccc(NC(=O)c2cn3c4c(ccc(Cl)c4c2=O)OC(C)C3)cc1 (stereo not given)	i	nt	nt	i	nt	1%
Cc1ccsc1C1Nc2ccccc2C(=O)N1O (stereo not given)	i	-4%	1%	?	16µM*	2%
CC(=O)N1c2ccccc2CC1C(=O)N1CCN(c2ccccc2F)CC1 (stereo not given)	i	nt	nt	i	nt	-1%
COC(=O)NC(=S)Nc1ccc(Oc2ccc(Cl)cc2Cl)c(Cl)c1	15µM*	-3%	?	?	?	13%
O=C(NP(=O)(N1CCOCC1)N1CCOCC1)C1=C(N2CCOCC2)/C(=C\c2ccccc2)CC1	i	2%	23µM*	i	?	0%
Cc1ccc(OCc2nc(-c3ccc(C(=O)NCc4ccc(OC(C)C)cc4)cc3)oc2C)cc1	i	nt	nt	i	nt	4%
SMILES	KB-3-1 cytotox	TSG101-PTAP inh	MCF10A rereplic	KB-V1 cytotox	SW480 rereplic	PINK1 modulator
N#CC1=C(N)C(C#N)(C#N)C(c2cccnc2)C2COCC=C12 (stereo not given)	i	-2%	4%	i	-5%	0%
CO/N=C(/CNC(=O)c1ccc(Cl)cc1Cl)c1ccc(Cl)cc1	i	1%	-9%	?	-5%	9%
Cc1ccc(C(=O)NC2(C(F)(F)F)N=C(c3ccccc3)N(Cc3ccccc3)C2=O)cc1 (stereo not given)	i	nt	nt	i	nt	4%
Cc1ccc(OCC(=O)Oc2cccc(C)c2)cc1	i	-1%	0%	i	-19%	0%
COc1ccc2c(C)c(CC(=O)NCCc3ccccc3)c(=O)oc2c1OC	i	nt	nt	i	nt	0%
COc1cccc(-c2nc3cc4c(cc3cc2CN(C(=O)c2cc(C)nn2C)C2CC2)CCC4)c1OC	nt	nt	nt	nt	nt	3%
COc1ccc(C)cc1NC(=O)C(NS(=O)(=O)c1cccc2nsnc12)c1ccccc1 (stereo not given)	i	nt	nt	i	nt	1%
COc1ccc(CCNc2nc(SCc3ccccc3Cl)nc3ccccc23)cc1OC	nt	nt	nt	nt	nt	0%
COc1ccc(-c2csc(NC(=O)c3c(OC)cccc3OC)n2)cc1	i	-2%	?	i	4%	7%
CCOc1ccc(-n2c(SCC(=O)NC(C)CC)nc3n[nH]c(C)c3c2=N)cc1 (stereo not given)	i	0%	5%	i	-1%	?
Cc1sc2ncnc(NCc3cccs3)c2c1C	?	-8%	9%	2.6µM*	-1%	2%
CCc1ccccc1NC(=O)Cn1cc2c(n1)CCC(C)C2 (stereo not given)	i	nt	nt	i	nt	0%
CC(C)CC(=NNC(=O)c1ccncc1)c1cc(Cl)ccc1O	?	-3%	?	?	1.2µM*	8%
Cc1cc(C)c(CN2CCN(CCCn3cnc(C(=O)Nc4ccc(C)c(C)c4)n3)CC2)c(C)c1	i	1%	?	i	7.3µM*	-1%
O=C(Nc1sc2c(c1C(=O)NCc1ccco1)CCCC2)c1cc(=O)c2cc(Cl)ccc2o1	i	nt	nt	?	nt	40µM*
O=C(NCCOCCn1c(=O)oc2ccccc21)Nc1ccc(F)cc1F	i	nt	nt	i	nt	3%
CCOC(=O)N1CCN(C(=O)c2ccc3c(c2)N(C)C(=O)/C(=C\c2ccc(OCC)c(OC)c2)S3)CC1	?	-3%	?	i	10µM*	24%
CCCC(=O)N(CCN(C(=O)CCC)c1ccccc1)c1ccccc1	i	-3%	21%	10µM*	-7%	-2%[38.3 µM]
Cc1ccc(NC(=O)Cn2c(O)c(N=NS(=O)(=O)c3ccc(C)cc3)c3ccccc32)cc1	i	-5%	21µM*	?	?	1%
O=C(Nc1cccc(S(=O)(=O)N2CCCCC2)c1)c1ccccc1NS(=O)(=O)c1ccc(F)cc1	?	0%	?	21µM*	?	14µM*
